An excerpt weighted towards active compounds, which were near 20% of everything screened.
CHX counter: Cycloheximide Counterscreen for Small Molecule Inhibitors of Shiga Toxin | cell reporter, cycloheximide protein synthesis inhibition counterscreen | max response, % | 300,000 tested, 12% active | AID 2314, 2010; in the data active = max response mostly above about 13%, no sharp cut-off; inactive = mostly below about 14%; also: read at 38.3 µM for the half of the compounds with a filed dose; 0% is about no effect
Shiga toxin inh: A qHTS for Small Molecule Inhibitors of Shiga Toxin. Vero cells, Shiga toxin protein synthesis inhibition reporter. inhibition, % at 38.7 µM. 290,000 tested, 9.2% active; in the data active = inhibition mostly above about 28%, no sharp cut-off; inactive = mostly below about 43%; also: 0% is about no effect
HCMV antiviral: qHTS Assay for inhibitors of the human cytomegalovirus (HCMV); 410,000 tested, 4.5% active; activity change, negative = inhibition, % at 57.5 µM; AID 1259415, 2018; HFF cells, HCMV-luciferase reporter, 72 h; stronger effect = lower value; in the data active = activity change below about -60%; inconclusive = no clear call, values can overlap the other calls; inactive = above about -39%; also: % is scaled to controls: 0 for no effect and ±100 for the full control effect
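Two compound doses tested in HFFs infected with HCMV-luciferase, MOI 1 PFU/cell, 72 h at 37C. Lysate luminescence read with OneGlo; data normalized against buffer-only and 10uM Salinomycin inhibitor controls.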
Pf growth 96h: Primary qHTS for delayed death inhibitors of the malarial parasite plastid, 96 hour incubation. P. falciparum luciferase reporter growth, 96 h. Potency, µM (highest dose often 28.7 µM), inactives show at the top dose activity change, negative = inhibition, most hits filed as inhibitors. 320,000 tested, 6.9% active; also: potency is read from the fitted curve at half-maximal effect; % is scaled to controls: 0 for no effect and ±100 for the full control effect
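Infected RBCs, 2% Hct / 0.05% parasitemia final; luciferase-reporter P. falciparum; cpd 96 h, 37 C, 5% CO2; luciferase detection reagent; luminescence.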
Pf growth 48h: Primary qHTS for delayed death inhibitors of the malarial parasite plastid, 48 hour incubation; P. falciparum luciferase growth in erythrocytes, 48 h; Potency, µM (titrated, usually from 28.7 µM), for inactives: at the top dose activity change, negative = inhibition, hits mostly inhibitors; 310,000 tested, 5.9% active; also: potency is read from the fitted curve at half-maximal effect; % is scaled to controls: 0 for no effect and ±100 for the full control effect
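Here the parasites carry a stable luciferase gene and grow inside erythrocytes in Albumax-based RPMI medium with compound for one erythrocytic cycle. Activity is scored as loss of luminescent signal.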
An asterisk follows results filed as active; i = inactive; ? = inconclusive; / = no result given; + = active, no number; ! = not active in a repeat; [ ] = dose if it differs, or a comment. Unless noted, calls follow the shape of the dose curve; as a rule, active = well fitted inhibition curve with a large enough effect; inconclusive = small, poorly fitted or top-dose-only effect, or another doubt; inactive = no such curve, though single readings can be large or run the other way.

SMILES	CHX counter	Shiga toxin inh	HCMV antiviral	Pf growth 96h	Pf growth 48h
Cc1ccc(C)c(Cn2c3ccccc3c3cnn(CC(=O)N4CCCCC4)c(=O)c32)c1	/	/	-3	/	/
CC(C)(C)NC(=O)CN(C(=O)c1snc(C(=O)NC2CCCCC2)c1N)c1ccc(F)cc1	-4	-19	-9	?	7.4µM*
CC1(CCc2ccc3c(c2)OCO3)NCCc2c1[nH]c1ccccc21 (centres undefined)	-1	-13	-87*	?	10µM*
C/C(=N/N=C1/NC(=O)CC(C(=O)Nc2ccccc2)S1)c1cccs1 (centres undefined)	12	-3	8	9.3µM*	10µM*
COc1ccc2c(c1)C(c1ccccc1OC)CC(=O)O2 (centres undefined)	-1	i	/	/	/
CC1CCC2C(C1)Nc1c(C(=O)O)cccc1C2(C)C (centres undefined)	-1	-5	?	41%	12%
COCCN(C(=O)CCC(=O)Nc1cc(C)on1)C(C(=O)NC(C)(C)C)c1cccc(OC)c1OC (centres undefined)	-2	-3	-16	-2%	7%
O=C(NC1CC1)c1ccc2c(Cl)c3c(nc2c1)CCCC3	23*	68*	-62*	-42%	23%
CCOc1ccc(NC(=S)N=Nc2c(O)[nH]c3ccccc23)cc1	13*	14	-11	1.7µM*	?
CCOc1ccccc1NC(=O)c1ccc2oc(=O)c(S(=O)(=O)c3ccc(F)cc3)cc2c1	/	/	-9	/	/
CCCOC(=O)c1ccc(NS(=O)(=O)c2cccs2)cc1	1	-8	59	/	28%
CN(Cc1ccccc1)C(=O)CCS(=O)(=O)c1ccc2c(c1)oc(=O)n2C	4	0	-18	13µM*	-19%
CCCCc1ccc(N2C(=O)[C@@H]3C(CC(N)=O)NC4(C(=O)Nc5ccc(F)cc54)[C@@H]3C2=O)cc1 (some centres undefined)	-2	-11	13	?	/
Cn1c(NC(=O)CC(C)(C)C)cc(=O)n(C)c1=O	-2	-12	?	?	24%
CCc1ccc(OCCCCN(C)Cc2ccccc2)cc1	-2	/	-11	13µM*	-2%
COc1cc(C2CC(=O)c3c(O)cc(O)cc3O2)ccc1O (centres undefined)	-1	-10	-19	?	-5%
NC(=O)Nc1ccc(C(=O)OCC(=O)N2CCCC2=O)cc1	/	/	0	0%	-5%
CCOP(=O)(OCC)c1nc(-c2cccc3ccccc23)oc1NCc1ccc(OC)cc1	4	1	32	13µM*	?
O=C(O)c1cccc(NC2=C(N3CCOCC3)C(=O)c3ccccc3C2=O)c1	9	49	27	32%	7%
CCC(=O)c1ccccc1OCCCn1cncn1	-2	-10	-14	/	18%
Cc1ccc2c(c1)CO[C@@]21O[C@H](CCO)C[C@H](O)[C@H]1O	/	/	10	/	/
Cc1cnc(CNC(=O)c2csc([C@@H]3C[C@H](O)[C@@H](CO)O3)n2)cn1	/	/	-14	/	/
CC(=O)c1ccc(NC(=O)c2ccn[nH]2)cc1	35*	65*	43	-2%	72%
COc1ccc2nc3sc(C(=O)NCCc4ccc(Cl)cc4)cc3cc2c1	/	/	-3	/	/
CCOc1ccc(C(=O)Nc2ccc(S(=O)(=O)N(Cc3ccccc3)c3ccccc3)cc2)cc1	/	/	-61*	/	/
SMILES	CHX counter	Shiga toxin inh	HCMV antiviral	Pf growth 96h	Pf growth 48h
O=C(CSc1n[nH]c(-c2ccccc2)n1)N1CCN(c2ccc(F)cc2)CC1	/	/	-15	/	/
Cc1ccc(C(C)(O)CS(=O)(=O)Cc2ccccc2)cc1 (centres undefined)	16*	19	-9	-1%	-92%[0.00184 µM]
CCOC(=O)CNC(=S)N(CCCN1CCCCC1)Cc1cccs1	9	-14	-34	?	-9%
COc1cc(/C=N/N=C(N)N)ccc1OCc1ccc(Cl)cc1	40*	76	-102*	-3%	?
O=C(COC(=O)C1(c2ccc(F)cc2)CCCC1)NC1CC1	-3	-12	5	-21%	/
O=C(NCc1ccc(F)cc1F)[C@@H]1CCCN1C(=O)[C@@H]1CCCN1C(=O)c1ccccc1	/	/	-7	/	/
COC(=O)c1ccccc1NC(=S)NC(NC(=O)COc1ccccc1)C(Cl)(Cl)Cl (centres undefined)	-3	-8	-102*	26%	?
CSc1nnc(NC(=O)c2cccc(S(=O)(=O)N3CCOCC3)c2)s1	3	14	58	?	2%
CCOC(=O)c1nc(C)nc(Sc2n[nH]c(-c3ccccc3)n2)c1C	-4	-6	9	?	10µM*
CCOC(=O)Nc1ccc2c(CN3CCN(S(=O)(=O)c4ccc(C(C)C)cc4)CC3)cc(=O)oc2c1	/	/	1	10µM*	?
c1cnn(Cc2cnc(N3CCOCC3)s2)c1	7	-7	26	0%	24%
CCOCCn1c(=NC(=O)c2ccc(S(=O)(=O)N3CCOCC3)cc2)sc2cc(S(N)(=O)=O)ccc21	-1	-20	-63*	6.6µM*	15µM*
C=CCn1c(O)c(/C(CC)=N/NC(=S)Nc2ccccc2)c(=O)[nH]c1=O	35*	63*	25	61%	56%
O=C(N/N=C/c1cccc([N+](=O)[O-])c1O)c1cccs1	38*	+	-39	69%	?
CCN(C(=O)COC(=O)CCOc1ccccc1C)c1c(N)n(Cc2ccccc2)c(=O)[nH]c1=O	/	/	0	/	/
CSc1nnc(C)c(=O)[nH]1	5	-2	24	15µM*	-18%
Cc1ccc(CCN2CC(C(=O)NC3CCCCC3)CC2=O)cc1 (centres undefined)	30*	4	0	19%	-3%
CCc1c(C)nc(SCC(=O)c2cccs2)c(C#N)c1C	39*	40	87	121%	/
CCOC(=O)C1CCCN(C/C(O)=C(\C#N)c2nc(-c3ccccc3)cs2)C1 (centres undefined)	8	14	-7	13µM*	28%
Cn1c(=O)oc2cc(S(=O)(=O)CCC(=O)N3CCN(c4ccccc4)CC3)ccc21	2	30	29	9.3µM*	?
O=C1/C(=C\c2ccco2)CCC/C1=C\c1ccco1	-2	10	?	?	187%

Screening results deposited in PubChem by National Center for Advancing Translational Sciences (NCATS).
